Data published in the supplement of paper PMC10849652.
About 7,900 targets were measured; listed, in parts, are those with a hit and a random draw of the rest. About 0.6% of all pairs of compound and target were hits.

UniProt Q96BZ9, sequence (Q96BZ9 whole entry, looked up): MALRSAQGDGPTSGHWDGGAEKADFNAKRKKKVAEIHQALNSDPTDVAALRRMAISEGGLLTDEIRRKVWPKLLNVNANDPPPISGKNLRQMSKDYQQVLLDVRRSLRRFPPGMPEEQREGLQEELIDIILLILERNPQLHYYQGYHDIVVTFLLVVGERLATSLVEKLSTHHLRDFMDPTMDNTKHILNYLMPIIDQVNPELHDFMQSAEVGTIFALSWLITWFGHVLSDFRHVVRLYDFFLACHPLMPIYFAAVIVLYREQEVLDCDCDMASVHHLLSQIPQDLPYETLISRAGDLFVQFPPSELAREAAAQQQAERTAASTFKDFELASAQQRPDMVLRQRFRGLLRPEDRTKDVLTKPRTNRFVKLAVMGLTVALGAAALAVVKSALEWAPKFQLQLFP
UniProt O60271, sequence (O60271 whole entry, looked up): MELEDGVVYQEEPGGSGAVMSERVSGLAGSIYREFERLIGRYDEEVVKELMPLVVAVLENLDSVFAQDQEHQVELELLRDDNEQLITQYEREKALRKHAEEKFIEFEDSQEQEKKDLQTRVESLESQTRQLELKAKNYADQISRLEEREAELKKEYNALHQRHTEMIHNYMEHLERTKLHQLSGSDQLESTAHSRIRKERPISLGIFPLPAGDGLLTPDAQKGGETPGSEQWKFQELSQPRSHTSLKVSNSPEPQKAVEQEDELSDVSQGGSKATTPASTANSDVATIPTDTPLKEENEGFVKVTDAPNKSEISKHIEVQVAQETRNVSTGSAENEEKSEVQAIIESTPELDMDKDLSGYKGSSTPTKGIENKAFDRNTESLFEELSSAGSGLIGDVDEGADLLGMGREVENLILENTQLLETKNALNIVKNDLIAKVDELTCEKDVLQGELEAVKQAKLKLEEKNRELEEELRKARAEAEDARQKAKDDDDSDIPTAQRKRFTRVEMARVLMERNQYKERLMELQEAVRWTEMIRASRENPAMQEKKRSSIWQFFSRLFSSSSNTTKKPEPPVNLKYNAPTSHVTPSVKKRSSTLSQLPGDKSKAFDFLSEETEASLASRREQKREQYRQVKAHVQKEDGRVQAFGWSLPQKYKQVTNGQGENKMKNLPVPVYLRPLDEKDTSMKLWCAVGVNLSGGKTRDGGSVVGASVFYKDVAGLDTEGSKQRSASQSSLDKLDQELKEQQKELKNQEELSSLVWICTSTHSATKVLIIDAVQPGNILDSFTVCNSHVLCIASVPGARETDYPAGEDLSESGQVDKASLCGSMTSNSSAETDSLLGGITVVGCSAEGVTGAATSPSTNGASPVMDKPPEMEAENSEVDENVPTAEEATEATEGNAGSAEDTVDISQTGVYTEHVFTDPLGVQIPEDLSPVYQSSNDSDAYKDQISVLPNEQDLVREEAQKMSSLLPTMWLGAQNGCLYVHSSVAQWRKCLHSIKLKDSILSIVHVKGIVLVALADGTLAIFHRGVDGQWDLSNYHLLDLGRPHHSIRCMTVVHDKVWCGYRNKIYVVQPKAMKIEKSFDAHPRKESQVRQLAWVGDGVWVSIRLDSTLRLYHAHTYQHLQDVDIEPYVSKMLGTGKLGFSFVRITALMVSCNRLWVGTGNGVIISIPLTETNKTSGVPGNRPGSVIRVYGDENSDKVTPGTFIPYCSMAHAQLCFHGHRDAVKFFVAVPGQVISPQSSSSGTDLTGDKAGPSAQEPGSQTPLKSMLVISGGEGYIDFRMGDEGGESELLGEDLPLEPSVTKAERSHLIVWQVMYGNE
UniProt O76062, sequence (O76062 whole entry, looked up): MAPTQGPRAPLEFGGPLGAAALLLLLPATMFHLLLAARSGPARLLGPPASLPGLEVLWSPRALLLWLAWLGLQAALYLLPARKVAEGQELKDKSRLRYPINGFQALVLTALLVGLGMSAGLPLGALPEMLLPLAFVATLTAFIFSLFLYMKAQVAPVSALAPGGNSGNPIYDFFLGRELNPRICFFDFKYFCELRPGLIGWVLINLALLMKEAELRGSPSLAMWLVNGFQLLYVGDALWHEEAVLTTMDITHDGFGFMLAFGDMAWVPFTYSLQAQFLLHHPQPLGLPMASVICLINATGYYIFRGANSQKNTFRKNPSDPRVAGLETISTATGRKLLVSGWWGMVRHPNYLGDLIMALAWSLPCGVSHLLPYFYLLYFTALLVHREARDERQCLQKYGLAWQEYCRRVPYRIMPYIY
UniProt P35711, sequence (P35711 whole entry, looked up): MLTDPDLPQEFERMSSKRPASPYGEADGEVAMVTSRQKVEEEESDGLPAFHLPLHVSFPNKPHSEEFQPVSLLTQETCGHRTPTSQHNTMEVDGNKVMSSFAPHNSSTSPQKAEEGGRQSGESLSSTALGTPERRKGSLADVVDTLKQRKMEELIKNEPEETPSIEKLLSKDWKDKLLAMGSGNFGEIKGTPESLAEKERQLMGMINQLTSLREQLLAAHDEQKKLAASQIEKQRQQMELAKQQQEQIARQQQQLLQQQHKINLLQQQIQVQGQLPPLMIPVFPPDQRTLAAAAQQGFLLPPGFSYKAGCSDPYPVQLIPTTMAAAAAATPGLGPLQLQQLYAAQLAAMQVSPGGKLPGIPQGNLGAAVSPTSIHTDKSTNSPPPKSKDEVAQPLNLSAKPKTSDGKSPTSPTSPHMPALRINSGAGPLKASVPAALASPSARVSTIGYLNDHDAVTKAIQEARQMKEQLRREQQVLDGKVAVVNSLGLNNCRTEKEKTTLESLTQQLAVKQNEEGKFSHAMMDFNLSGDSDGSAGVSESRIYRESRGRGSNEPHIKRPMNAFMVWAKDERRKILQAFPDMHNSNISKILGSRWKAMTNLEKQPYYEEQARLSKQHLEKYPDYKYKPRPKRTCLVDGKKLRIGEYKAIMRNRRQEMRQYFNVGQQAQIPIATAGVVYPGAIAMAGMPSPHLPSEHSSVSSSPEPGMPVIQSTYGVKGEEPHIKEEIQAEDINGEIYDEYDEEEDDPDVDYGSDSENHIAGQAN
UniProt P51532, sequence (P51532 whole entry, looked up): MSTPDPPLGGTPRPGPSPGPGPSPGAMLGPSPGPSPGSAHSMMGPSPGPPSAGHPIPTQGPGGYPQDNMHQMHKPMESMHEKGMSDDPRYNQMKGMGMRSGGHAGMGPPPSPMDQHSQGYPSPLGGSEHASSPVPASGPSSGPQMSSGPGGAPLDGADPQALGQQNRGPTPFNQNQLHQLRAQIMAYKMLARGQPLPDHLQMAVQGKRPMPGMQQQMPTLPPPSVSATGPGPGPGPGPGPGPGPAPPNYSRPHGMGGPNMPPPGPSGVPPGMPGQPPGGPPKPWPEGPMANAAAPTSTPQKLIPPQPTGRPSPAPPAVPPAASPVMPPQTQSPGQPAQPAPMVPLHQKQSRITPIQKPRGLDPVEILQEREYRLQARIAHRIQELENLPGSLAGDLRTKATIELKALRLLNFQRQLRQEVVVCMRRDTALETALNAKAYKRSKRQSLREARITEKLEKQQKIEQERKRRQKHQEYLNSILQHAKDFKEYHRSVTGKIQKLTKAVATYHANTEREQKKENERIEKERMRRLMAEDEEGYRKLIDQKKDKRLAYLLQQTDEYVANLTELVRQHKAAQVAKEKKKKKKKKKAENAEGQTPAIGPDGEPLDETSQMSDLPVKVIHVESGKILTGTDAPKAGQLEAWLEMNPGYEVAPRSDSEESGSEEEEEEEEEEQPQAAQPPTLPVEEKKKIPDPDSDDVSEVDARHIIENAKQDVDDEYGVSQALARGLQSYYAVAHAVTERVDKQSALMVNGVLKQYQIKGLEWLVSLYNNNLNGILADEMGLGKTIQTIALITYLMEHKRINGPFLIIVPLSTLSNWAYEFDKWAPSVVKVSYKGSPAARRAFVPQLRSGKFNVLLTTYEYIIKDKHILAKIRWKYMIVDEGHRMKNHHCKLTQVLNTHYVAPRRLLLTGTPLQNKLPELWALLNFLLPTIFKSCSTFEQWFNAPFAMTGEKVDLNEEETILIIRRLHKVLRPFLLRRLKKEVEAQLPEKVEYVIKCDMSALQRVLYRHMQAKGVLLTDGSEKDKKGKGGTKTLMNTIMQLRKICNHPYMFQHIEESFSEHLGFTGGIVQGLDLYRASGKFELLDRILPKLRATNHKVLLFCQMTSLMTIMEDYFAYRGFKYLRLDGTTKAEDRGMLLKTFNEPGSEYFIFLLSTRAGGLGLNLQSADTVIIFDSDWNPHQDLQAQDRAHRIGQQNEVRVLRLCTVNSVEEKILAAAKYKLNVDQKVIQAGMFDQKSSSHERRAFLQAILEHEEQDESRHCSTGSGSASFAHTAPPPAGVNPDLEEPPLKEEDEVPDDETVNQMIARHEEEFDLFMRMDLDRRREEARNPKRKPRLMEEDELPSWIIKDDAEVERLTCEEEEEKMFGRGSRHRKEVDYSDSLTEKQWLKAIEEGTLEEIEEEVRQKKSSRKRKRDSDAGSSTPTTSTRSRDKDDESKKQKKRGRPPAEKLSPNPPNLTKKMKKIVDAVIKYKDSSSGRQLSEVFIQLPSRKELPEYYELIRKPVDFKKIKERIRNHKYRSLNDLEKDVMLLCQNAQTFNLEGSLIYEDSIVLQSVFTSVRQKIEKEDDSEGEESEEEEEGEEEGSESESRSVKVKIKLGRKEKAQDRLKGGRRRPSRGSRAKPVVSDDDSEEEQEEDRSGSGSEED
UniProt Q96NT5, sequence (Q96NT5 whole entry, looked up): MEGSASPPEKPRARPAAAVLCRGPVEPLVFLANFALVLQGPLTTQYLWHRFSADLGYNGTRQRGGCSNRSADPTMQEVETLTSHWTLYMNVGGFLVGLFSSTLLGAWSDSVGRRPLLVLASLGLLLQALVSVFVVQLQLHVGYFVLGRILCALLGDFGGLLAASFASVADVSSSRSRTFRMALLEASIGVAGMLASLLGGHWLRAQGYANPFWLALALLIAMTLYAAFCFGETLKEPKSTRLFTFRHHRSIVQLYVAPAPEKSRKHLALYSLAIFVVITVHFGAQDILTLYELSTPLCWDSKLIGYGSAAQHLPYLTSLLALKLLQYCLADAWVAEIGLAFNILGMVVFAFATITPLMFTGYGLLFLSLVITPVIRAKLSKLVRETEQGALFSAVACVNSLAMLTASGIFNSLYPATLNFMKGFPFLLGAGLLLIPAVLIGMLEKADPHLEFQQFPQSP

Each target was assayed with CN1CCN(c2nc(C3=C(c4c[nH]c5ccccc45)C(=O)NC3=O)c3ccccc3n2)CC1 [sotrastaurin] (assay: log2 fold change, soluble protein after heating vs DMSO (PISA); higher = thermal stabilisation; K562 cells, 10 uM, 30 min; active = over 0.2 and 3.5 SD of the protein, either way, in both replicates (recomputed)).
Method in brief: (§1)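 Soluble protein was defined as the supernatant after 21,000xg for 90 min. It came from K562 cells at 2×10^6 cells/mL given 10 μM compound for 30 min, heated in aliquots for 3 min across 48°C-58°C, pooled, and extracted in PBS with 0.5% NP-40 at 4°C, and was quantified by TMTpro 16plex LC-MS/MS with equalised channel sums. Thermal stability against control samples, from duplicates, is reported as log2 fold change.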
With SNX2 isoform 2 (UniProt O60749) the log2 fold change was 0.003 (inactive).
In the case of SSBP4 (UniProt Q9BWG4), the log2 fold change was 0 (inactive).
With TK1 (UniProt K7ERV3) the log2 fold change was 0.011 (inactive).
With TBK1 (UniProt Q9UHD2) the log2 fold change was -0.063 (inactive).
SP2 (UniProt Q02086) was tested, and the log2 fold change was 0.091 (inactive).
With TCOF1 isoform 6 (UniProt Q13428) the log2 fold change was -0.094 (inactive).
In the case of TCOF1 isoform 3 (UniProt Q13428), the log2 fold change was 0.326 (inactive).
SPAG9 isoform 4 (UniProt O60271) was tested, and the log2 fold change was -0.171 (inactive).
In the case of SOX5 (UniProt P35711), the log2 fold change was -0.014 (inactive).
SRC isoform 2 (UniProt P12931) was tested, and the log2 fold change was -0.167 (inactive).
In the case of SMARCA4 (UniProt P51532), the log2 fold change was -0.086 (inactive).
TBC1D20 isoform 3 (UniProt Q96BZ9) was tested, and the log2 fold change was 0.053 (inactive).
For SLC35B4 (UniProt Q969S0), the log2 fold change was 0.012 (inactive).
For TM7SF2 (UniProt O76062), the log2 fold change was -0.142 (inactive).
In the case of SLC38A7 (UniProt Q9NVC3), the log2 fold change was 0.152 (inactive).
For SRXN1 (UniProt Q9BYN0), the log2 fold change was 0.019 (inactive).
With SRSF9 (UniProt Q13242) the log2 fold change was -0.015 (inactive).
SNRK (UniProt Q9NRH2) was tested, and the log2 fold change was 0.003 (inactive).

The targets below were run with CN1CC[C@H](c2c(O)cc(O)c3c(=O)cc(-c4ccccc4Cl)oc23)[C@H](O)C1 [alvocidib] in the same assay as above.
Method in brief: as §1
In the case of SNX2 isoform 2 (UniProt O60749), the log2 fold change was -0.078 (inactive).
TK1 (UniProt K7ERV3) was tested, and the log2 fold change was -0.009 (inactive).
In the case of SLC8B1 (UniProt Q6J4K2), the log2 fold change was 0.012 (inactive).
With TBP (UniProt P20226) the log2 fold change was 0.119 (inactive).
SLC46A1 (UniProt Q96NT5) was tested, and the log2 fold change was 0.193 (inactive).
With TCOF1 isoform 6 (UniProt Q13428) the log2 fold change was 0.104 (inactive).
For SPIRE1 (UniProt Q08AE8), the log2 fold change was 0.153 (inactive).
For SLC9A6 isoform 3 (UniProt Q92581), the log2 fold change was -0.044 (inactive).
With SPAG9 isoform 4 (UniProt O60271) the log2 fold change was 0.037 (inactive).
In the case of TEX30 (UniProt Q5JUR7), the log2 fold change was -0.177 (inactive).
In the case of SOX5 (UniProt P35711), the log2 fold change was -0.163 (inactive).
SMPD4 isoform 2 (UniProt Q9NXE4) was tested, and the log2 fold change was -0.07 (inactive).
SRC isoform 2 (UniProt P12931) was tested, and the log2 fold change was -0.061 (inactive).
With SMARCA4 (UniProt P51532) the log2 fold change was -0.068 (inactive).
For TBC1D20 isoform 3 (UniProt Q96BZ9), the log2 fold change was -0.428 (inactive).
For TM7SF2 (UniProt O76062), the log2 fold change was -0.048 (inactive).
SLC38A7 (UniProt Q9NVC3) was tested, and the log2 fold change was -0.137 (inactive).
In the case of SRXN1 (UniProt Q9BYN0), the log2 fold change was 0.015 (inactive).
In the case of SRSF9 (UniProt Q13242), the log2 fold change was 0.27 (inactive).
In the case of THAP9 (UniProt Q9H5L6), the log2 fold change was -0.087 (inactive).
In the case of TDP1 (UniProt Q9NUW8), the log2 fold change was -0.028 (inactive).
SYK (UniProt P43405) was tested, and the log2 fold change was -0.168 (inactive).
For SLC39A1 (UniProt Q9NY26), the log2 fold change was 0.072 (inactive).

What follows are targets tested with CN1CCc2c(c3ccccc3n2Cc2ccc(C(=O)NO)cc2)C1 [Tubastatin A] in the same assay as above.
Method in brief: as §1
SSBP4 (UniProt Q9BWG4) was tested, and the log2 fold change was 0.038 (inactive).
TK1 (UniProt K7ERV3) was tested, and the log2 fold change was -0.013 (inactive).
With TBK1 (UniProt Q9UHD2) the log2 fold change was -0.014 (inactive).
In the case of TBP (UniProt P20226), the log2 fold change was -0.014 (inactive).
SLC46A1 (UniProt Q96NT5) was tested, and the log2 fold change was 0.067 (inactive).
TCOF1 isoform 6 (UniProt Q13428) was tested, and the log2 fold change was -0.103 (inactive).
In the case of TCOF1 isoform 3 (UniProt Q13428), the log2 fold change was 0.054 (inactive).
In the case of SPIRE1 (UniProt Q08AE8), the log2 fold change was 0.141 (inactive).
For SLC9A6 isoform 3 (UniProt Q92581), the log2 fold change was 0.04 (inactive).
For SPAG9 isoform 4 (UniProt O60271), the log2 fold change was -0.103 (inactive).
For TEX30 (UniProt Q5JUR7), the log2 fold change was 0.022 (inactive).
For SOX5 (UniProt P35711), the log2 fold change was 0.263 (inactive).
In the case of SMPD4 isoform 2 (UniProt Q9NXE4), the log2 fold change was -0.054 (inactive).
In the case of SRC isoform 2 (UniProt P12931), the log2 fold change was -0.108 (inactive).
For SLC35B4 (UniProt Q969S0), the log2 fold change was 0.014 (inactive).
For TAOK2 (UniProt Q9UL54), the log2 fold change was -0.003 (inactive).
With SLC38A7 (UniProt Q9NVC3) the log2 fold change was -0.177 (inactive).
SRXN1 (UniProt Q9BYN0) was tested, and the log2 fold change was 0.209 (inactive).
In the case of TC2N (UniProt Q8N9U0), the log2 fold change was 0.308 (inactive).
In the case of SYK (UniProt P43405), the log2 fold change was 0.355 (inactive).

The targets below were run with CNC(=O)C1=CC=CC=C1NC2=NC(=NC=C2Cl)NC3=C(C=C(C=C3)N4CCOCC4)OC in the same assay as above.
Method in brief: as §1
For SSBP4 (UniProt Q9BWG4), the log2 fold change was -0.184 (inactive).
In the case of TBK1 (UniProt Q9UHD2), the log2 fold change was 0.536 (active).
For SLC8B1 (UniProt Q6J4K2), the log2 fold change was -0.019 (inactive).
With SLC46A1 (UniProt Q96NT5) the log2 fold change was 0.085 (inactive).
TCOF1 isoform 6 (UniProt Q13428) was tested, and the log2 fold change was -0.149 (inactive).
For TCOF1 isoform 3 (UniProt Q13428), the log2 fold change was -0.007 (inactive).
For SPIRE1 (UniProt Q08AE8), the log2 fold change was -0.166 (inactive).
For SLC9A6 isoform 3 (UniProt Q92581), the log2 fold change was 0.104 (inactive).
For SPAG9 isoform 4 (UniProt O60271), the log2 fold change was 0.081 (inactive).
With TEX30 (UniProt Q5JUR7) the log2 fold change was 0.015 (inactive).
In the case of SOX5 (UniProt P35711), the log2 fold change was -0.053 (inactive).
In the case of STK17B (UniProt O94768), the log2 fold change was -1.03 (active).
SRC isoform 2 (UniProt P12931) was tested, and the log2 fold change was -0.069 (inactive).
With SMARCA4 (UniProt P51532) the log2 fold change was -0.17 (inactive).
With TBC1D20 isoform 3 (UniProt Q96BZ9) the log2 fold change was 0.004 (inactive).
In the case of SLC35B4 (UniProt Q969S0), the log2 fold change was 0.046 (inactive).
TM7SF2 (UniProt O76062) was tested, and the log2 fold change was -0.043 (inactive).
In the case of SREBF1 isoform 4 (UniProt P36956), the log2 fold change was 0.033 (inactive).
For TAOK2 (UniProt Q9UL54), the log2 fold change was 0.244 (inactive).
In the case of SLC38A7 (UniProt Q9NVC3), the log2 fold change was -0.052 (inactive).
With SRSF9 (UniProt Q13242) the log2 fold change was -0.145 (inactive).
In the case of TDP1 (UniProt Q9NUW8), the log2 fold change was -0.041 (inactive).
In the case of SPIN4 (UniProt Q56A73), the log2 fold change was -0.199 (inactive).
In the case of SYK (UniProt P43405), the log2 fold change was -0.113 (inactive).
For SLC39A1 (UniProt Q9NY26), the log2 fold change was -0.129 (inactive).
